# Measurements as given in PubChem BioAssay.
# Values joined by “and” are separate entries in the source; they are usually repeats but may differ in a detail not shown here. Equal values may be shown once. Records with an inconclusive call do not appear. Active and inactive are the calls of the source.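 The calls were made as follows, unless noted: active = mean z-score across replicates of 1.96 or higher in either the MELAS or the Rieske mutant cell line; inactive = the rest.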
# Key:
# [1] = viability loss in pontine glioma line – cell-based, SU-DIPG-XXV, MIPE5.0, CellTiter-Glo, qHTS, dose response (AID 1347065; cut-off not given, nearly all actives have AC50 up to about 26 µM;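 also: cells exposed to compound for 48 hours before ATP readout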); settings: CellTiter-Glo ATP luminescence
# [2] = SU-DIPG-XXV glioma cell viability, MIPE5.0 library, qHTS (AID 1347068; cut-off not given, nearly all actives have IC50 up to about 30 µM;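 as to IC50: cells exposed to compound for 48 hours before viability readout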)
# [3] = survival rescue of mitochondrial mutant cells in low glucose, primary screen, MELAS cybrids, Rieske KO mouse fibroblasts, CellTiter-Glo (AID 1508586);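 also: z relative to plate mean and SD of compound and empty wells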
# [4] = target: NAD(+) hydrolase SARM1 (Homo sapiens) (UniProt Q6SZW1); test: SARM1 TIR NADase inhibitors, cell lysate, NAD-Glo luminescence (AID 1508614;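 active = compound whose remaining NAD level is above about 45 nM, limit read from the data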;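 also: higher remaining NAD means stronger inhibition of SARM1 NADase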); settings: SAM-TIR HEK293T lysate NADase, at 1 µM, stronger effect = higher value
# [5] = target: Mitogen-activated protein kinase 7 (Homo sapiens) (UniProt Q13164); test: ERK5 transactivation activators in reporter cells, primary screen, cell-based, HTS (AID 1508626;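 active = luciferase signal above three times the same-plate solvent-only control wells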;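 also: luciferase driven by Gal4-ERK5 fusion binding five Gal4 sites before minimal TATA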); settings: HeLa Gal4-ERK5 transactivation, 18 h, at 5 µM, stronger effect = higher value
# [6] = viability rescue of complex I mutant cybrids, primary screen, cell-based, galactose medium, ATP luminescence (AID 1645843;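 active = z-score of at least 1.8 in each of two replicates, scored against plate mean and spread of sample wells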;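 also: positive z means more ATP and so rescue of galactose-driven cybrid death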); settings: complex I mutant cybrid cells, 72 h, stronger effect = higher value
# [7] = JHH-DIPG-1 glioma cell viability, MIPE5.0 library, CellTiter-Glo luminescence, qHTS (AID 1347067; cut-off not given, nearly all actives have AC50 up to about 26 µM;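 also: cells exposed to compound for 48 hours before readout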); settings: JHH-DIPG-1 glioma viability, CellTiter-Glo ATP luminescence
# [8] = sensitizers of A549 cells to miR-34 induction, primary screen, imaging, A549 dox-inducible miR-34, nuclei and caspase counts (AID 1347080;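 active = compounds whose cell count with miR-34 switched on is under 0.7 times the count with it off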); settings: A549 miR-34 inducible, Hoechst nuclei count, 48 h
# [9] = SU-DIPG-VI glioma cell viability, MIPE4.0 library, CellTiter-Glo luminescence, qHTS (AID 1347066; cut-off not given, nearly all actives have AC50 up to about 30 µM;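 also: cells exposed to compound for 48 hours before readout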); settings: CellTiter-Glo ATP luminescence
# [10] = phospholipid biosynthesis inhibitors in animal cells, primary screen, cell-based, LOPAC library, screen 4 (AID 1347384; call rule not given here); settings: phospholipid biosynthesis inhibition screen, at 10 µM
# [11] = inhibitors of Cryptococcus chitosan production, flow cytometry, Cibacron Brilliant Red staining (AID 1347148; call rule not given here;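 also: compound exposure lasted three days at 37 degrees C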); settings: Cryptococcus neoformans chitosan, stronger effect = lower value; at 10 µM unless noted
# [12] = MELAS cybrid survival, CellTiter-Glo 48 h, stronger effect = higher value
# [13] = Rieske KO mouse fibroblast survival, CellTiter-Glo 72 h
# [14] = stronger effect = lower value, cell number ratio, induced over uninduced
# [15] = measured here: relative caspase fold change +Dox/-Dox
# [16] = measured here: total cells with miR-34 induction, stronger effect = lower value
# [17] = measured here: total cells without miR-34 induction
# NAD(+) hydrolase SARM1 (Homo sapiens), sequence (Q6SZW1 whole entry, looked up, the tested form may be a part): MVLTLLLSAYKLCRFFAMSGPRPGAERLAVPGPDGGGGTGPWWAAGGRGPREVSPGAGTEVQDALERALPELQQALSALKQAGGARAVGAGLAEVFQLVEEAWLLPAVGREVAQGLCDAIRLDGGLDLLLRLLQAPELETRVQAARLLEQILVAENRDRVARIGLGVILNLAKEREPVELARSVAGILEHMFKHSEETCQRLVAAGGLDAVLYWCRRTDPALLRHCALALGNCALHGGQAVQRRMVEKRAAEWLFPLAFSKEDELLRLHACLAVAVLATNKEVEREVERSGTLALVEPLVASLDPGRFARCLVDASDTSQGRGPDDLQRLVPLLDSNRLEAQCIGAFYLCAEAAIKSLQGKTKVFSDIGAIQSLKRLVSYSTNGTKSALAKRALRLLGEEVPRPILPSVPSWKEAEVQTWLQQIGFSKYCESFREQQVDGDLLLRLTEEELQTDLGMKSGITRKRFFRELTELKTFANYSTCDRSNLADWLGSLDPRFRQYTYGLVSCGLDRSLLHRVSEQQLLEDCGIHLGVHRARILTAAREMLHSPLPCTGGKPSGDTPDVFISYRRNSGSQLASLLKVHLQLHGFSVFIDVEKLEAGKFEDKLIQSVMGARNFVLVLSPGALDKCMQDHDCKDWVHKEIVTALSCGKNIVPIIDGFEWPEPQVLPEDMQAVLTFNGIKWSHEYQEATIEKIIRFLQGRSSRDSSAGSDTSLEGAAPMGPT
# Mitogen-activated protein kinase 7 (Homo sapiens), sequence (Q13164 whole entry, looked up, the tested form may be a part): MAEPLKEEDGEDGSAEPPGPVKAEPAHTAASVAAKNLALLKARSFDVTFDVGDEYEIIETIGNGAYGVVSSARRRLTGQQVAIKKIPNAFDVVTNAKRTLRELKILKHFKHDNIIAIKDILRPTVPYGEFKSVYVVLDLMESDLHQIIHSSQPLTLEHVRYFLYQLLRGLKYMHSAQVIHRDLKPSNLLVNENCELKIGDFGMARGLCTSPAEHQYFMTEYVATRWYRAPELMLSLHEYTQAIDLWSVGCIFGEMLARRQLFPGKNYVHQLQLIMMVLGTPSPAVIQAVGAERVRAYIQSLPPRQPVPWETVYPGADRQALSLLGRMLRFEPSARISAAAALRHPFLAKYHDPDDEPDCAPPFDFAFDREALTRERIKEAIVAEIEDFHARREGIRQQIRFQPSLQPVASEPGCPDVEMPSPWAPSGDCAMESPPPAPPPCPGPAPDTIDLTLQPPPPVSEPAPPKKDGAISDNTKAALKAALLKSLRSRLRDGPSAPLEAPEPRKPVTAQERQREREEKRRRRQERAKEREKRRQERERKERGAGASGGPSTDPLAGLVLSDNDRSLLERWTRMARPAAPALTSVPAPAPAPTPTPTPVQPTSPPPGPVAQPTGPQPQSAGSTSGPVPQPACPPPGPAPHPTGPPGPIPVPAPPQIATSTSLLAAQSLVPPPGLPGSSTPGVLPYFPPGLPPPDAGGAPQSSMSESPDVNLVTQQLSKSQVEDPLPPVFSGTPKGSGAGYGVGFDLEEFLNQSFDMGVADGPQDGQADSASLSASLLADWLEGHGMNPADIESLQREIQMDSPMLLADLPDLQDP
Compound,outcome [1],outcome [2],"z-score [3, 12]","z-score [3, 13]",remaining NAD [4],luciferase signal [5],z-score [6],outcome [7],"fold change [8, 14]","fold change [8, 15]","cell count [8, 16]","cell count [8, 17]",outcome [9],outcome [10],AC50 [1],AC50 [7],IC50 [2],AC50 [9],fold fluorescence [11]
CC/C(=C(/CC)c1ccc(O)cc1)c1ccc(O)cc1,inactive,inactive,0.343 (inactive) and 0.665 (inactive),-0.0589 and -0.544,10 nM (inactive),56 AU (inactive),-0.645 (inactive),–,–,–,–,–,–,–,–,–,–,–,–
Cc1nnc(NS(=O)(=O)c2ccc(N)cc2)s1,inactive,–,-0.255 (inactive) and -1.45 (inactive),0.469 and 0.621,10 nM (inactive),184 AU (inactive),–,inactive,0.854 (inactive) and 0.859 (inactive) and 0.853 (inactive),1.13 and 0.759 and 2.93,8770 and 7900 and 10600,10300 and 9200 and 12500,–,–,–,–,–,–,–
C[C@H]1O[C@@H](n2cc(F)c(=O)[nH]c2=O)[C@H](O)[C@@H]1O,–,inactive,0.0159 (inactive),-0.832,10 nM (inactive),–,0.64 (inactive) and -0.08 (inactive),inactive,1.04 (inactive) and 0.788 (inactive),0.632 and 1.14,3620 and 3400,3490 and 4310,inactive,inactive,–,–,–,–,–
CC(C)COCC(CN(Cc1ccccc1)c1ccccc1)N1CCCC1 (centres undefined),–,–,-1.13 (inactive) and -0.882 (inactive),-0.167 and 0.23,10 nM (inactive),280 AU (inactive),-0.24 (inactive) and -2.13 (inactive),–,–,–,–,–,–,inactive,18.6 µM (active),18.6 µM (active),16.6 µM (active),–,–
C1CCC(C(CC2CCCCN2)C2CCCCC2)CC1 (centres undefined),–,–,-1.07 (inactive),0.712,10 nM (inactive),140 AU (inactive),–,–,0.746 (inactive) and 0.859 (inactive),0.891 and 3.18,5600 and 9890,7500 and 11500,–,–,10.5 µM (active),8.33 µM (active),–,–,–
CCCOc1ccc2nc(NC(=O)OC)[nH]c2c1,–,–,-1.88 (inactive) and -2.12 (inactive),-0.332 and 1.54,10 nM (inactive),40 AU (inactive),-1.72 (inactive),–,1.06 (inactive) and 1 (inactive),1.87 and 1.28,2370 and 1800,2250 and 1790,–,–,0.235 µM (active),0.295 µM (active),–,–,–
O=C(NC(Cc1cc(=O)[nH]c2ccccc12)C(=O)O)c1ccc(Cl)cc1 (centres undefined),–,inactive,-0.219 (inactive) and -0.0914 (inactive) and 0.278 (inactive),0.648 and -0.845 and -0.0622,10 nM (inactive),40 AU (inactive),0.47 (inactive),inactive,0.898 (inactive) and 0.888 (inactive),0.965 and 1.15,8440 and 9630,9400 and 10800,inactive,–,–,–,–,–,–
Clc1ccc(C(c2ccccc2Cl)C(Cl)Cl)cc1 (centres undefined),–,–,-0.255 (inactive) and -0.0992 (inactive),0.722 and 0.331,10 nM (inactive),56 AU (inactive),-1.24 (inactive),–,1.02 (inactive) and 0.901 (inactive) and 0.92 (inactive),1.69 and 0.413 and 1.68,9100 and 8310 and 10700,8890 and 9220 and 11600,–,inactive,–,20.9 µM (active),–,23.5 µM (active),–
COc1cc(/C=C/C(=O)CC(=O)/C=C/c2ccc(O)c(OC)c2)ccc1O,–,–,–,–,–,44 AU (inactive),–,–,0.955 (inactive),1.47,6170,6460,–,–,20.9 µM (active),–,–,–,8.92 [at 135.7 µM] (inactive)
NCCCCCC(=O)O,inactive,inactive,-0.274 (inactive) and -0.333 (inactive),-0.165 and -1.21,10 nM (inactive),40 AU (inactive),1.05 (inactive),inactive,–,–,–,–,–,inactive,–,–,–,–,–
CNC[C@H](O)[C@@H](O)[C@H](O)[C@H](O)CO,–,inactive,0.108 (inactive) and -0.495 (inactive),-0.764 and -1.1,10 nM (inactive),–,0.835 (inactive),inactive,0.909 (inactive),1.1,9480,10400,inactive,–,–,–,–,–,–
CNC[C@H](O)c1ccc(O)c(O)c1,–,inactive,–,–,10 nM (inactive),24 AU (inactive),-1.02 (inactive),inactive,0.963 (inactive),1.01,10100,10500,inactive,inactive,–,–,–,–,–
O=P(O)(O)C(O)(Cc1cccnc1)P(=O)(O)O,–,inactive,0.589 (inactive) and -0.187 (inactive),0.376 and -0.746,10 nM (inactive),1260 AU (active),0.515 (inactive),inactive,0.901 (inactive) and 0.801 (inactive),4.65 and 1.35,12400 and 8410,13700 and 10500,inactive,–,–,–,–,–,–
CC(=O)N(O)CCCCCNC(=O)CCC(=O)N(O)CCCCCNC(=O)CCC(=O)N(O)CCCCCN,–,inactive,-0.752 (inactive) and -0.803 (inactive),-0.313 and -1.18,10 nM (inactive),40 AU (inactive),0.76 (inactive),–,0.985 (inactive) and 0.882 (inactive) and 0.874 (inactive),1.2 and 0.413 and 4.36,4610 and 9190 and 10300,4680 and 10400 and 11800,–,–,13.2 µM (active),–,–,–,–
